Assay outcomes as filed in PubChem BioAssay.
Shown are actives, neighbours in structure and some others; about 0.41% of the full set was active somewhere.
GLA inh pH 4.5: alpha-galactosidase A (human) inhibition, pH 4.5 | P06280 | purified enzyme, 4-MU-alpha-Gal fluorescence, pH 4.5 | activity change, negative = inhibition, % at 105 µM | 230,000 tested, under 10 active;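 further: 0% = full activity with enzyme and -100% = basal without enzyme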
N370S GC mod: inhibitors or activators of N370S glucocerebrosidase for Gaucher disease; P04062; N370S GC spleen homogenate, 4MU-glucoside fluorescence; Potency, µM (top dose mostly 59.4 µM), inactives show at the highest dose activity change, negative = inhibition, most hits filed as inhibitors; hit rate 0.092% among 330,000; AID 2101;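 further: potency means the concentration at half of the fitted maximal effect; 0% = full enzyme activity and -100% = no enzyme basal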
aGal spleen mod: inhibits or activates alpha-galactosidase in human spleen homogenate | P06280 | human spleen homogenate, 4MU-alpha-Gal fluorescence, 40 min | Potency, µM (doses to about 80 µM), inactives show top-dose activity change, negative = inhibition, hits mostly inhibitors | hit rate 0.008% among 240,000 | AID 2107;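 further: potency means the concentration at half of the fitted maximal effect; 0% = enzyme with vehicle and -100% = no enzyme basal signal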
Target sequence (P06280 32-429 limits assumed): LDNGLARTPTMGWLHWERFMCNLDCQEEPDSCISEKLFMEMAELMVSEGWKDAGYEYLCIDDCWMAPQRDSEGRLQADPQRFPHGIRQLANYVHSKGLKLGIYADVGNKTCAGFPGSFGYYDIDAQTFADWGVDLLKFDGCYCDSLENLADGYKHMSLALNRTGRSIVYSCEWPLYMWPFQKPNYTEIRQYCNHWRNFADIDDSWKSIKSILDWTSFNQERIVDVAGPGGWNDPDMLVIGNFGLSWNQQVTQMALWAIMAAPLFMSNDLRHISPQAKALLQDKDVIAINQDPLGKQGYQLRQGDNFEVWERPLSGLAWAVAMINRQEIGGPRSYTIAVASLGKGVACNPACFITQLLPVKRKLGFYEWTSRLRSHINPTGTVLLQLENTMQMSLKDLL
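Human spleen homogenate (1 ug) was the enzyme source, with 4-methylumbelliferyl-alpha-D-galactopyranoside (1 mM final) in pH 5.0 citrate buffer with 0.01% Tween-20. Compounds were titrated; after 40 min at 37C, NaOH/glycine stop, 4-MU fluorescence read; AC50 from Hill fits.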
GAA glycogen mod: inhibitors or activators of human alpha-glucosidase glycogen cleavage. P10253. recombinant GAA, glycogen substrate, Amplex Red glucose oxidase fluorescence. Potency, µM (series often up to 76.4 µM), inactives show at the top dose activity change, negative = inhibition, actives largely listed as inhibitors. hit rate 0.38% among 300,000;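 further: potency means the concentration at half of the fitted maximal effect; 0% = full enzyme reaction and -100% = no-enzyme basal signal; the screen sought inhibitors and activators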
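Recombinant human alpha-glucosidase (4 nM final) hydrolysed bovine liver glycogen (30 ug) for 40 min at 37 C in pH 5.0 citrate/phosphate with 0.01% Tween-20. Released glucose detected by glucose oxidase/Amplex Red, Ex 573/Em 610 nm. Compounds up to 77 uM; AC50 from Hill fits.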
aGlu spleen mod: inhibitors or activators of human alpha-glucosidase in spleen homogenate | Potency, µM (top dose mostly 79.9 µM), inactives show at the top dose activity change, negative = inhibition, hits mostly inhibitors | hit rate 0.006% among 240,000 | human spleen homogenate, 4-MU-alpha-glucoside fluorescence | P10253;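 further: potency means the concentration at half of the fitted maximal effect; 0% = enzyme with vehicle and -100% = no enzyme basal signal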
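Enzyme source: human spleen homogenate, 1 ug/well. Buffer 50 mM citric acid/K phosphate pH 5.0, 0.01% Tween-20. 4-MU-alpha-glucoside 1 mM; 37 C x 40 min; NaOH/glycine stop; fluorescence.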
GAA inhib: alpha-glucosidase (human) inhibition | P10253 | purified human GAA, 4-MU-alpha-glucoside fluorescence | Potency, µM (top dose mostly 76.9 µM), for inactives: at the top dose activity change, negative = inhibition, actives largely listed as inhibitors | hit rate 0.005% among 200,000 | AID 1466;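 further: potency means the concentration at half of the fitted maximal effect; plate controls were uninhibited enzyme wells for no effect and no-enzyme background for full effect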
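Fluorogenic assay: 4 nM human alpha-glucosidase with 400 uM 4-methylumbelliferyl-alpha-D-pyranoside in 50 mM citrate/phosphate, 0.005% Tween-20, pH 5.0, 20 min at room temperature. Compounds tested up to 77 uM; AC50 from Hill fits.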
* hit, by the source's call; ? = inconclusive; · = no result shown; [ ] = dose if it differs, or a comment. The call rests on the fitted dose curve; in most records, active means well fitted curve in the direction sought with a large enough effect; inconclusive means small, poorly fitted or top-dose-only effect, or another doubt; inactive means no such curve, though single readings can be large; an effect the other way counts as inactive or inconclusive.

SMILES | GLA inh pH 4.5 | N370S GC mod | aGal spleen mod | GAA glycogen mod | aGlu spleen mod | GAA inhib
Cc1cc(S(=O)(=O)Nc2cccc(C(=O)O)c2)c(C)c(S(=O)(=O)c2ccccc2)c1 | · | · | · | 4%[76.3 µM] | · | ·
O=C(O)c1ccccc1C(=O)NNc1ccc(Cl)cc1 | 10 | -8% | -6% | 11µM* | -8% | 3%
O=C(CSc1n[nH]c(-c2ccccc2)n1)c1ccc(O)c(O)c1 | -9 | -2% | 0% | 10µM* | -15% | -5%
CCC(CC)c1nn2c(=O)cc(COc3ccc(NC(=O)c4cccc(Cl)c4)cc3)nc2s1 | · | · | · | -10%[76.3 µM] | · | ·
CSc1ccc(-c2nc3cnccn3c2Nc2ccc3c(c2)OCO3)cc1 | -26 | -1% | -4% | 22µM* | -4% | -28%
COc1ccc(N(CC(=O)NCc2ccccc2Cl)S(=O)(=O)c2c(C)nn(C)c2C)cc1 | · | · | · | -4%[76.3 µM] | · | ·
Cc1ccc(Nc2ccc(N)cc2S(=O)(=O)O)cc1 | -8 | -1% | 6% | ? | -3% | -7%
O=C(Cn1c(-c2cccs2)cc2ccccc21)NCc1ccccc1Br | · | · | · | -10%[76.3 µM] | · | ·
CC(=O)/C(=N\Nc1ccc(C)cc1)N1CCOCC1 | -3 | -18% | 7% | 12µM* | 1% | -2%
Oc1cnn(-c2ccccc2)c1 | 6 | 1% | -2% | 20µM* | 5% | 4%
N#CC(=C(/N)Sc1ccccc1N)/C(C#N)=C(/N)Sc1ccccc1N | -2 | -19% | -1% | · | -3% | ·
O=C(/C=C/c1ccc(O)c(O)c1)O[C@@H](C(=O)O)[C@@H](OC(=O)/C=C/c1ccc(O)c(O)c1)C(=O)O | · | -26% | -7% | · | -7% | ·
COc1cccc(NC(=O)Nc2cccc(C(=O)O)c2)c1 | 2 | -16% | -7% | 17% | -3% | 3%
CC1CCc2c(cc(-c3ccccc3)n2-c2ccc(C(=O)NC(C)C)cc2)C1 (configuration not stated) | · | · | · | -1%[76.3 µM] | · | ·
Nc1n[nH]c2ccccc12 | -17 | 7% | -4% | 3.5µM* | -24% | -3%
CCOc1ccc(S(=O)(=O)N(CC(=O)NCCc2ccc(OC)cc2)c2ccccc2)cc1 | · | · | · | -5%[76.3 µM] | · | ·
c1ccc(-c2ccc3c(c2)NCCN3)cc1 | 6 | -12% | -9% | 8.9µM* | -5% | ·
Cc1c(C)n(Cc2ccc(Cl)cc2)c2ccc(C(=O)NCCN3CCOCC3)cc12 | · | 10µM* | · | · | · | ·
COc1cccc(-n2cc(C(=O)NCc3ccccc3OC)c3ccccc3c2=O)c1 | · | · | · | 40µM* | · | ·
COc1ccc(-c2nnc(SCC(=O)Oc3cc(C)ccc3C)o2)cc1 | · | · | · | 13%[76.3 µM] | · | ·
Oc1ccc(Nc2ccnc3cc(Cl)ccc23)cc1 | -12 | ? | 6% | 13µM* | -10% | ·
CCc1ccc(C2CC(=O)c3c([nH]c(C(=O)OC4CCCCCC4)c3C)C2)cc1 (configuration not stated) | · | · | · | -4%[76.3 µM] | · | ·
COc1ccc(-c2cc(-c3ccccc3)nc3c2COc2ccccc2-3)cc1 | · | · | · | -1%[76.3 µM] | · | ·
O=C(COc1ccc2ccccc2c1)NNC(=O)Cc1ccccc1 | -2 | -15% | -8% | 9% | -12% | -1%
COC(=O)[C@@H](NC(=O)N1CCc2nc(-c3ccccc3)c3c(c2C1)CO[C@@H](C)C3)C(C)C | -6 | 1%[12.8 µM] | -5%[17.5 µM] | · | -6%[17.4 µM] | ·
SMILES | GLA inh pH 4.5 | N370S GC mod | aGal spleen mod | GAA glycogen mod | aGlu spleen mod | GAA inhib
CCOC(=O)c1c(/N=C/c2ccc(O)cc2O)sc2c1CCC2 | -15 | -15% | -9% | 35µM* | -12% | 2%
COc1cc(/C=C2\NC(=S)N(C)C2=O)ccc1O | ? | -19% | -4% | 10µM* | 10% | ?
CCOc1ccc(N(CC(=O)NCc2ccc(OC)cc2)S(=O)(=O)c2c(C)[nH]c(=O)[nH]c2=O)cc1 | · | 11µM* | · | -13%[76.3 µM] | · | ·
Cc1c(C)n(Cc2ccc(F)cc2)c2ccc(C(=O)NCCN3CCOCC3)cc12 | · | 14µM* | · | 4%[76.3 µM] | · | ·
COc1cc(C2CC(=O)Oc3c2c(=O)[nH]c2ccccc32)cc(OC)c1OC (configuration not stated) | · | · | · | 50µM* | · | ·
Cc1ccc(-c2nc3ccc(Br)cn3c2Nc2ccc3c(c2)OCO3)o1 | · | · | · | -12%[76.3 µM] | · | ·
COc1ccccc1N(O)C1CC(=O)N(c2ccc(Br)cc2)C1=O (configuration not stated) | -1 | 5% | 2% | 8.9µM* | 0% | -1%
